Experimental data as given in PubChem BioAssay (EPA / NIEHS).
Inconclusive results are not listed. Active and inactive are the calls of the source. The calls were made as follows, unless noted: active = hit-call score of the fitted dose curve at least 0.9, where 1 is the maximum; inconclusive = response in the unintended direction; inactive = score below 0.9.

Experiments:
[1] = ATG_TAL_CIS: Attagene CIS-FACTORIAL HepG2 Assay for human TAL Basal Promoter (AID 2282966; active = hit-call score of the fitted dose curve at least 0.9, where 1 is the maximum; inactive = score below 0.9;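 also: background control endpoint measuring basal TAL promoter reporter mRNA not a specific factor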); conditions: HepG2 Attagene cis-factorial TAL promoter reporter; actives raise or lower the signal
Outline: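 HepG2 cells were transiently transfected with promoter-driven multiplexed reporter units and dosed for 24 h. Reporter mRNA was measured by RT-PCR with capillary electrophoresis fluorescence; bidirectional fits used DMSO as baseline, serving as a background control.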

[2] = ATG_TGFb_CIS: Attagene CIS-FACTORIAL HepG2 Assay for human Transforming Growth Factor (TGF) (AID 2282967; active = hit-call score of the fitted dose curve at least 0.9, where 1 is the maximum; inactive = score below 0.9); conditions: HepG2 Attagene CIS TGFb reporter, mRNA transcription; actives raise or lower the signal
Outline: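 Transient MRTU transfection of HepG2 (FuGene 6). Dose 24 h. TriZol RNA, oligo(dT) RT, PCR, 6-FAM primer extension, HpaI cut, CE. Bidirectional fit, DMSO = baseline.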

[3] = ATG_VDRE_CIS: Attagene CIS-FACTORIAL HepG2 Assay for human Vitamin D Receptor Element (VDRE) (AID 2282968; active = hit-call score of the fitted dose curve at least 0.9, where 1 is the maximum; inactive = score below 0.9); conditions: HepG2 VDRE cis-reporter transcription, actives raise or lower the signal
Outline: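 Transiently transfected HepG2 cells carrying cis-regulated reporter transcription units were exposed for 24 h. Reporter mRNA was measured by RT-PCR with fluorescent labelling and capillary electrophoresis, and fitted in both directions against DMSO.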

[4] = target: Nuclear receptor subfamily 1 group I member 3 (Homo sapiens) (UniProt Q14994); test: ATG_CAR_TRANS: Attagene TRANS-FACTORIAL HepG2 Assay for human Constitutive Androstane Receptor (CAR) (AID 2282969); conditions: HepG2 Attagene TRANS-FACTORIAL CAR reporter;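 also: activators raise reporter mRNA above DMSO so AC50 marks induction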
Chain of Nuclear receptor subfamily 1 group I member 3 (Homo sapiens) (Q14994 whole entry, looked up, the tested form may be a part): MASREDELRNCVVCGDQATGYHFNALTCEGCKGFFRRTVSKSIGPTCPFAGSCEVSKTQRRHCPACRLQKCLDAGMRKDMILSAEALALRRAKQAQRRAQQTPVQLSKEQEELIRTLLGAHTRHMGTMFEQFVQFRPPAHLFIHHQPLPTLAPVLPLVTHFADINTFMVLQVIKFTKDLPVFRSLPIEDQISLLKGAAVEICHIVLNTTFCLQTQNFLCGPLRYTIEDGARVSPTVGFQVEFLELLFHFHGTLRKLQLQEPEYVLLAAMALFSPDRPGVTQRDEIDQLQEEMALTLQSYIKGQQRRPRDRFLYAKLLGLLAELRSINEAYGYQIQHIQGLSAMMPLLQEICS
Outline: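 HepG2 cells transiently transfected with GAL4-UAS reporter units; TRANS format reads activity of exogenous chimeric NR-Gal4 protein. After 24 h dosing, reporter mRNA quantified by RT-PCR, 6-FAM labelling and capillary electrophoresis; gain of signal fitted against DMSO.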

[5] = target: Estrogen receptor (Homo sapiens) (UniProt P03372); test: ATG_ERa_TRANS: Attagene TRANS-FACTORIAL HepG2 Assay for human Estrogen Receptor alpha (ERa) (AID 2282970); conditions: HepG2 Attagene TRANS ERa GAL4 reporter, mRNA
Outline: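 HepG2 cells transiently transfected with multiplexed GAL4-UAS reporter units; ERa activity read via exogenous chimeric NR-Gal4 protein. After 24 hour compound exposure, reporter mRNA measured by RT-PCR with 6-FAM labelling and capillary electrophoresis; gain-of-signal fitted relative to DMSO.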

[6] = target: Steroid hormone receptor ERR1 (Homo sapiens) (UniProt P11474); test: ATG_ERRa_TRANS: Attagene TRANS-FACTORIAL HepG2 Assay for human Estrogen-Related Receptor alpha (ERRa) (AID 2282971); conditions: HepG2 Attagene TRANS reporter, ERRa transactivation
Chain of Steroid hormone receptor ERR1 (Homo sapiens) (P11474 whole entry, looked up, the tested form may be a part): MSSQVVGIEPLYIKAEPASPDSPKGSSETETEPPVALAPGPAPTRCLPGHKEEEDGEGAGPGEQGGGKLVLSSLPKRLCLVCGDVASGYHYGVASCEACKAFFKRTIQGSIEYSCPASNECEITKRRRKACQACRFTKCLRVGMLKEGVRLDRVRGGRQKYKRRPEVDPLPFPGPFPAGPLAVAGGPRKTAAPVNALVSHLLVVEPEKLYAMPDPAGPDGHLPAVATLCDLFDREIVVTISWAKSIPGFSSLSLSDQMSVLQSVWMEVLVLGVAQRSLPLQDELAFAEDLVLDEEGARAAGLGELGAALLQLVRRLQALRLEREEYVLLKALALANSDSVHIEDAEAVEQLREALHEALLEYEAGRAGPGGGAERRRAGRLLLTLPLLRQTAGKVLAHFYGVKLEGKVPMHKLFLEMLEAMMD
Outline: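 HepG2 cells transiently transfected with multiplexed GAL4-UAS reporter units reading chimeric ERRa-Gal4 activity; 24 h compound exposure. Reporter mRNA measured by RT-PCR, 6-FAM labelling, HpaI digest and capillary electrophoresis; gain of signal fitted versus DMSO baseline.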

[7] = target: X-box-binding protein 1 (Homo sapiens) (UniProt P17861); test: ATG_Xbp1_CIS: Attagene CIS-FACTORIAL HepG2 Assay for human X-box Binding Protein 1 (XBP1) (AID 2282972; active = hit-call score of the fitted dose curve at least 0.9, where 1 is the maximum; inactive = score below 0.9); conditions: HepG2 XBP1 cis-element reporter, Attagene multiplex; actives raise or lower the signal
Chain of X-box-binding protein 1 (Homo sapiens) (P17861 whole entry, looked up): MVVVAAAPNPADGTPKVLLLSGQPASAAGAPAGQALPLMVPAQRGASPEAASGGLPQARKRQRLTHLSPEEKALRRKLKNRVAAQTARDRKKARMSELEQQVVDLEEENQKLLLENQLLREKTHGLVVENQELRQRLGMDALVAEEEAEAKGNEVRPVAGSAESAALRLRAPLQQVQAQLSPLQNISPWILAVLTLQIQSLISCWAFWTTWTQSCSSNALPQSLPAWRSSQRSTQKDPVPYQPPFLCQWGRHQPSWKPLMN
Outline: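 HepG2 cells transiently transfected with multiple cis-element reporter units report endogenous TF activity; 24 h exposure, then reporter mRNA measured by RT-PCR, 6-FAM labelling, HpaI digestion and capillary electrophoresis. Bidirectional fitting versus DMSO.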

[8] = ATG_Hpa5_TRANS: Attagene TRANS-FACTORIAL HepG2 Assay for human GAL4-Hpa5 Hepatocyte Transcription Factor Basal Promoter (AID 2282975); conditions: HepG2 Attagene GAL4-Hpa5 transcription reporter;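 also: hits are increases in reporter mRNA over DMSO baseline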
Outline: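 Basal-promoter GAL4 background control within the HepG2 trans-factorial panel of transiently transfected reporter units. Reporter mRNA is measured 24 h after dosing by RT-PCR and capillary electrophoresis, fitted for gain of signal versus DMSO.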

[9] = target: Glucocorticoid receptor (Homo sapiens) (UniProt P04150); test: ATG_GR_TRANS: Attagene TRANS-FACTORIAL HepG2 Assay for human Glucocorticoid Receptor (GR) (AID 2282978); conditions: HepG2 Attagene TRANS GR reporter, mRNA transcription;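 also: activators score as hits since higher reporter transcript over DMSO is fitted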
Chain of Glucocorticoid receptor (Homo sapiens) (P04150 whole entry, looked up): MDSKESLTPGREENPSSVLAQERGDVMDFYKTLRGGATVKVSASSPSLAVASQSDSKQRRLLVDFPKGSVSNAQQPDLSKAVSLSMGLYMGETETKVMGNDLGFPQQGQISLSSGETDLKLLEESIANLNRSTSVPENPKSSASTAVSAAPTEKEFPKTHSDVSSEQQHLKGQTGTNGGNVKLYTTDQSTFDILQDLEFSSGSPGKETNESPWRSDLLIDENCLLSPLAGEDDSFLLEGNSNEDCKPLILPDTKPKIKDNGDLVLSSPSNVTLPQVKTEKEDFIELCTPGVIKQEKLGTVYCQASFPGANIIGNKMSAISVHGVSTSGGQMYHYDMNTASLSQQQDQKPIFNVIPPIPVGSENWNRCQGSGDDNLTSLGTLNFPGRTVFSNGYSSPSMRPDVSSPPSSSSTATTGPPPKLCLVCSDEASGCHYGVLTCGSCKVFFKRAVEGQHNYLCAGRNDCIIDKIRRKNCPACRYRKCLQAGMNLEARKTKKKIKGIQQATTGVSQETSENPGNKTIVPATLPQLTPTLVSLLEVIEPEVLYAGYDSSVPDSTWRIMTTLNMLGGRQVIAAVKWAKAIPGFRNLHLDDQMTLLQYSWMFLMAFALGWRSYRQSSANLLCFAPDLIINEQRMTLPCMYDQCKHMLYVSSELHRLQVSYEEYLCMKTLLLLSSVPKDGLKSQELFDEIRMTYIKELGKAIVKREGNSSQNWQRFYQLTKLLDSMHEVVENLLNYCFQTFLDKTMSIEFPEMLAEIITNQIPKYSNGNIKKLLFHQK
Outline: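 After 24 h incubation with test chemical, transfected HepG2 cells were lysed for RNA; reporter cDNA was amplified, FAM-labelled, HpaI-digested and sized on a capillary analyser. Signal gain relative to DMSO was scored.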

[10] = target: Transcriptional activator Myb (Homo sapiens) (UniProt P10242); test: ATG_Myb_CIS: Attagene CIS-FACTORIAL HepG2 Assay for human Myeloblastosis (Myb) Proto-Oncogene Transcription Factor (AID 2282986; active = hit-call score of the fitted dose curve at least 0.9, where 1 is the maximum; inactive = score below 0.9); conditions: HepG2 Attagene CIS-FACTORIAL Myb reporter transcription; actives raise or lower the signal
Chain of Transcriptional activator Myb (Homo sapiens) (P10242 whole entry, looked up): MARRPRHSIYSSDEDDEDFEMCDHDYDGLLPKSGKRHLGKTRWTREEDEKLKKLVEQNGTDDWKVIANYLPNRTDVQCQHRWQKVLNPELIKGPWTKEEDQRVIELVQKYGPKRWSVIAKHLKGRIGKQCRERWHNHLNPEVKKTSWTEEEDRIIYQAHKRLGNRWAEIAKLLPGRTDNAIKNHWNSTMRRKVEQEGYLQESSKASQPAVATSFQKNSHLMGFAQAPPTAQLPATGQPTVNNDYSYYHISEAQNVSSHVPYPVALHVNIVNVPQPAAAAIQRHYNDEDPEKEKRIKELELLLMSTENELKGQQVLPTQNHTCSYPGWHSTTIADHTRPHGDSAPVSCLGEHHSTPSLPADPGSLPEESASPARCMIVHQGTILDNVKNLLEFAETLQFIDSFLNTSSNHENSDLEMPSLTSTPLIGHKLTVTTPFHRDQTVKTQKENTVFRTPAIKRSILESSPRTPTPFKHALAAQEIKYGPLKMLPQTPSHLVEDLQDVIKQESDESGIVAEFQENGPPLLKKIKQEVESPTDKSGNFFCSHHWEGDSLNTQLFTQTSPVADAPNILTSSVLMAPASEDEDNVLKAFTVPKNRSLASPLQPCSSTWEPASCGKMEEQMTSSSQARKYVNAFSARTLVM
Outline: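 After 24 h of compound dosing, total RNA from transfected HepG2 cells is reverse-transcribed and the reporter sequences amplified, labeled and separated by capillary electrophoresis. Values come from bidirectional fitting against DMSO.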

[11] = target: Bile acid receptor (Homo sapiens) (UniProt Q96RI1); test: ATG_FXR_TRANS: Attagene TRANS-FACTORIAL HepG2 Assay for Farnesoid X Receptor (FXR) (AID 2282979); conditions: HepG2 Attagene TRANS FXR-GAL4 reporter transcription;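 also: hits raise reporter mRNA above DMSO so AC50 marks FXR activation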
Chain of Bile acid receptor (Homo sapiens) (Q96RI1 whole entry, looked up, the tested form may be a part): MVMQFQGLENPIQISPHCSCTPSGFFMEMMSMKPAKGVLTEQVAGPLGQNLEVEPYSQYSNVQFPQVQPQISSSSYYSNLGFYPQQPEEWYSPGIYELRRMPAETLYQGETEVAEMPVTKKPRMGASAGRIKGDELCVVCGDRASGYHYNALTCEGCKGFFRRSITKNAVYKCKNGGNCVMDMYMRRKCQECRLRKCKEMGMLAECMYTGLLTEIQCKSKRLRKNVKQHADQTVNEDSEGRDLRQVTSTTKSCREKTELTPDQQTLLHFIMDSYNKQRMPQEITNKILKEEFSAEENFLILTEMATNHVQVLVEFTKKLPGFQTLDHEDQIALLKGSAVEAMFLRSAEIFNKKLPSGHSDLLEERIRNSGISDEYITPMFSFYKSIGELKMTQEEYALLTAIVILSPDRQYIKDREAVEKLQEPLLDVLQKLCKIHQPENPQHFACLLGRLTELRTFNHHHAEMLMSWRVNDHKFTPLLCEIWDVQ
Outline: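 HepG2 cells transiently transfected with reporter constructs in which a chimeric FXR-GAL4 protein drives a GAL4-UAS reporter; 24 h compound exposure. Reporter mRNA measured by RT-PCR, FAM labelling, HpaI digestion and capillary electrophoresis; gain-of-signal versus DMSO.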

[12] = ATG_M_32_TRANS: Attagene TRANS-FACTORIAL HepG2 Assay for M32 Transcription Factor (Internal Marker) (AID 2282984); conditions: HepG2 Attagene TRANS M32 internal marker reporter
Outline: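 HepG2 cells transiently transfected with GAL4-UAS reporter units, dosed for 24 hours. Reporter mRNA quantified by RT-PCR, 6-FAM labelling, HpaI digestion and capillary electrophoresis; internal-marker signal fitted upward relative to DMSO.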

[13] = target: Nuclear receptor subfamily 4 group A member 2 (Homo sapiens) (UniProt P43354); test: ATG_NURR1_TRANS: Attagene TRANS-FACTORIAL HepG2 Assay for human Nuclear Receptor Related Protein 1 (NURR1) (AID 2282985); conditions: HepG2 Attagene TRANS reporter, mRNA readout
Chain of Nuclear receptor subfamily 4 group A member 2 (Homo sapiens) (P43354 whole entry, looked up, the tested form may be a part): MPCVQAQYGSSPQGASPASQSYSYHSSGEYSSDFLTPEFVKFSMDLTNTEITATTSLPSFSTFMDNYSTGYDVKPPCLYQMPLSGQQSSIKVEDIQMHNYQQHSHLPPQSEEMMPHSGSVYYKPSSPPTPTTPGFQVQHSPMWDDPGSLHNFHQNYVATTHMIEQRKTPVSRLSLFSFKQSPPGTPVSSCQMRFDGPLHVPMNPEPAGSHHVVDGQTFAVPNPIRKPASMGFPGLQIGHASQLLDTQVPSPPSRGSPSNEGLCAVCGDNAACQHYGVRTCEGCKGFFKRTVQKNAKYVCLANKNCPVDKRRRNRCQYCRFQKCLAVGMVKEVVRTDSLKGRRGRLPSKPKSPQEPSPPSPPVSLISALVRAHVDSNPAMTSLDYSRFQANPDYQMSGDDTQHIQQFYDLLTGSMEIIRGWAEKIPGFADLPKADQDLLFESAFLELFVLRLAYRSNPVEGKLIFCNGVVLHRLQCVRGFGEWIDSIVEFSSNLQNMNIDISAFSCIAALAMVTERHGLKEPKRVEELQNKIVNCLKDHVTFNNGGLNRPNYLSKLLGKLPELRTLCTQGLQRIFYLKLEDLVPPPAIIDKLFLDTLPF
Outline: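 HepG2 cells transiently transfected with NURR1-Gal4 chimera and GAL4-UAS reporter units; after 24 hr compound exposure, reporter mRNA quantified by RT-PCR and capillary electrophoresis; gain of signal fitted against DMSO.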

[14] = ATG_M_06_TRANS: Attagene TRANS-FACTORIAL HepG2 Assay for M06 Transcription Factor (Internal Marker) (AID 2282983); conditions: HepG2 Attagene TRANS M06 internal marker reporter;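 also: reporter transcript level by RT-PCR then capillary electrophoresis fluorescence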
Outline: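 HepG2 cells transiently transfected with multiplexed GAL4-UAS reporter transcription units; after 24 h compound exposure, reporter mRNA measured by RT-PCR, FAM-labelled primer extension, HpaI digestion and capillary electrophoresis. Gain-of-signal fitted versus DMSO baseline; background control readout.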

[15] = target: Oxysterols receptor LXR-alpha (Homo sapiens) (UniProt Q13133); test: ATG_LXRa_TRANS: Attagene TRANS-FACTORIAL HepG2 Assay for human Liver X Receptor alpha (LXRa) (AID 2282980); conditions: HepG2 Attagene TRANS reporter, LXRa transactivation
Chain of Oxysterols receptor LXR-alpha (Homo sapiens) (Q13133 whole entry, looked up, the tested form may be a part): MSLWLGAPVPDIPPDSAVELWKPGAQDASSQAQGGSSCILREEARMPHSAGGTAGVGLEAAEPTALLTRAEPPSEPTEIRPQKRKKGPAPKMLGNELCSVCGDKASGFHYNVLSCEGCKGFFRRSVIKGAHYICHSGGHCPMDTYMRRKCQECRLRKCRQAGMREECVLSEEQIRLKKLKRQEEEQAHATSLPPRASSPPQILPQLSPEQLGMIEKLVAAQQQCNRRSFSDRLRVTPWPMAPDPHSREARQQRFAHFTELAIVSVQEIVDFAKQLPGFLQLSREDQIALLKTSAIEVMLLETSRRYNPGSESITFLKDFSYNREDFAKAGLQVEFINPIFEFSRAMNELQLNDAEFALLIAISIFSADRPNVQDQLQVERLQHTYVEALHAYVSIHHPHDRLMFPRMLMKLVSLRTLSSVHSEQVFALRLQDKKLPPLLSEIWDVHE
Outline: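 HepG2 cells were transiently transfected with multiplexed reporter units driven by chimeric LXRa–GAL4 fusion proteins, then dosed for 24 h. Reporter mRNA was quantified by RT-PCR, fluorescent labelling and capillary electrophoresis; gain of signal fitted against DMSO baseline.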

[16] = target: Oxysterols receptor LXR-beta (Homo sapiens) (UniProt P55055); test: ATG_LXRb_TRANS: Attagene TRANS-FACTORIAL HepG2 Assay for human Liver X Receptor beta (LXRb) (AID 2282981); conditions: HepG2 Attagene TRANS GAL4-LXRb reporter, mRNA
Chain of Oxysterols receptor LXR-beta (Homo sapiens) (P55055 whole entry, looked up, the tested form may be a part): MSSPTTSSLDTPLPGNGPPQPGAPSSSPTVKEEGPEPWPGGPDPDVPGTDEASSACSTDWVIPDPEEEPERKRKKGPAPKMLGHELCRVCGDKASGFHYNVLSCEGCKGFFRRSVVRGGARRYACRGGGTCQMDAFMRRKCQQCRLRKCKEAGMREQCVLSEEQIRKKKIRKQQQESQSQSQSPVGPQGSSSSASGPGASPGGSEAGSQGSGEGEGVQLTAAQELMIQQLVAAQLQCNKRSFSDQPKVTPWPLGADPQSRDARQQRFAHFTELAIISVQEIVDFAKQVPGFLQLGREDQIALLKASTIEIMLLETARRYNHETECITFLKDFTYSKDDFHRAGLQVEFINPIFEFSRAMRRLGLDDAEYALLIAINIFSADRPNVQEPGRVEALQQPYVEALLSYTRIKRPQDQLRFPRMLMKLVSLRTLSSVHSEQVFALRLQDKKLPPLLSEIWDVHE
Outline: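 HepG2 cells transiently transfected with GAL4-UAS reporter units for chimeric NR-Gal4 proteins, dosed for 24 h. Reporter transcripts measured by RT-PCR and capillary electrophoresis; gain-of-signal fitting relative to DMSO.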

[17] = target: Hepatocyte nuclear factor 4-alpha (Homo sapiens) (UniProt P41235); test: ATG_HNF4a_TRANS: Attagene TRANS-FACTORIAL HepG2 Assay for human Hepatocyte Nuclear Factor 4 alpha (HNF4a) (AID 2282982); conditions: HepG2 HNF4a transactivation reporter, mRNA readout
Chain of Hepatocyte nuclear factor 4-alpha (Homo sapiens) (P41235 whole entry, looked up, the tested form may be a part): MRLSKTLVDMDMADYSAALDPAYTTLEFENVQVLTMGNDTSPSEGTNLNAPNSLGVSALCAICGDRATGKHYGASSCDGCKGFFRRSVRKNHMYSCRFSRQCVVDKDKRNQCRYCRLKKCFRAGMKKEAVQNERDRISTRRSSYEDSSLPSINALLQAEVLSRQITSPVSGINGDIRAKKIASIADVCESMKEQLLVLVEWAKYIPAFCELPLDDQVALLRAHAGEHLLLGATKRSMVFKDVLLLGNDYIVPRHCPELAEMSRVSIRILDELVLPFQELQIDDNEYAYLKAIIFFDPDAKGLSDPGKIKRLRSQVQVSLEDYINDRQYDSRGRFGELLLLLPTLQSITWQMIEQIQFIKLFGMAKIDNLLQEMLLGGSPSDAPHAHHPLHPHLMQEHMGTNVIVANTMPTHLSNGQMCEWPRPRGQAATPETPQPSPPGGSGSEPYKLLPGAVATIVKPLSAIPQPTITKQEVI
Outline: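 HepG2 cells transiently transfected with HNF4a-Gal4 chimera and GAL4-UAS reporter units, dosed for 24 h. Reporter mRNA measured by RT-PCR, fluorescent primer extension and capillary electrophoresis; gain-of-signal fitted relative to DMSO.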

[18] = target: Estrogen-related receptor gamma (Homo sapiens) (UniProt P62508); test: ATG_ERRg_TRANS: Attagene TRANS-FACTORIAL HepG2 Assay for human Estrogen-Related Receptor gamma (ERRg) (AID 2282977); conditions: HepG2 Attagene TRANS reporter, ERRg transactivation;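 also: hits increase reporter signal over DMSO so potencies reflect activators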
Outline: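 HepG2 cells transiently transfected with multiplexed GAL4-UAS reporter units driven by chimeric NR-Gal4 proteins; 24 h exposure. Reporter mRNA quantified by RT-PCR, fluorescent labelling, HpaI digestion and capillary electrophoresis; gain of signal vs DMSO.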

Measured: AC50

COP(=O)(OC)SCn1c(=O)oc2cc(Cl)cnc21
inactive: [1] | [2] | [3] | [4] | [5] | [6] | [7] | [8] | [9] | [10]

CCCCSP(=O)(SCCCC)SCCCC
active: [1] 13 µM | [3] 12 µM | [10] 83.3 µM
inactive: [2] | [4] | [7] | [8] | [9] | [11] | [12] | [13]

FC(F)C(F)(F)OCC(Cn1cncn1)c1ccc(Cl)cc1Cl (configuration not stated)
active: [3] 37.3 µM | [7] 75.8 µM
inactive: [1] | [2] | [14] | [13] | [10]

CC(=NC#N)N(C)Cc1ccc(Cl)nc1
inactive: [1] | [2] | [3] | [7] | [8] | [15] | [14] | [12] | [13] | [10]

CC(C1CC1)C(O)(Cn1cncn1)c1ccc(Cl)cc1 (configuration not stated)
inactive: [1] | [2] | [3] | [7] | [15] | [16] | [12] | [13] | [10]

CNC(=O)ON=C(C)SC
inactive: [1] | [2] | [3] | [7] | [8] | [9] | [15] | [17] | [12] | [10]

CCOP(=S)(OCC)Oc1cc(C)nc(C(C)C)n1
inactive: [1] | [2] | [4] | [7] | [8] | [9] | [15] | [14] | [13] | [10]

CCOP(=S)(OCC)Oc1ccc([N+](=O)[O-])cc1
inactive: [1] | [2] | [4] | [7] | [9] | [14] | [13] | [10]

Nc1nc(N)nc(NC2CC2)n1
not listed: [3] | [4] | [5] | [8] | [17]
inactive: all other assays above

O=C(O)c1cc(Oc2ccc(C(F)(F)F)cc2Cl)ccc1[N+](=O)[O-]
inactive: [1] | [2] | [6] | [7] | [8] | [9] | [17] | [12] | [10]
